Assay [1] in a line: qHTS of pediatric cancer cell lines to identify multiple opportunities for drug repurposing: Primary screen for DAOY cells (AID 1347090). Further: nearly all actives have a fitted effect of over 55% in size. Further: potency means the concentration at half of the fitted maximal effect. The gist of the method: (§1)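 Viability measured as metabolically active cells via CellTiter-Glo luminescence following 48 hours of compound exposure, 11-point dilutions in confirmatory testing. 500-1,000 cells/well plated 5 hours before dosing; controls were DMSO and 2.3 µM bortezomib.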
A general note: In qHTS, concentration-response curves come from the screen itself.

A short description of assay [2]: qHTS of pediatric cancer cell lines to identify multiple opportunities for drug repurposing: Primary screen for SJ-GBM2 cells (AID 1347091). Further: potency means the concentration at half of the fitted maximal effect. In a few lines: as §1
The nature of assay [3]: qHTS of pediatric cancer cell lines to identify multiple opportunities for drug repurposing: Primary screen for A673 cells (AID 1347092). Further: nearly all actives have a fitted effect of over 45% in size. Further: potency means the concentration at half of the fitted maximal effect. The gist of the method: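 A673 cells (500-1,000 cells/well in growth media) were pre-incubated 5 h at 37 degrees C, then exposed to compounds for 48 h. Viability was read as CellTiter-Glo luminescence; concentration-response curves came directly from the primary screen.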

Assay [4] in a line: qHTS of pediatric cancer cell lines to identify multiple opportunities for drug repurposing: Primary screen for SK-N-MC cells (AID 1347093). Further: potency means the concentration at half of the fitted maximal effect. In a few lines: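 Metabolically active cells were quantified by ATP-dependent luminescence (CellTiter-Glo, 15 min at room temperature) following 48 h treatment. Cells had been plated at 500-1,000 per well and settled for 5 h beforehand.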

A short description of assay [5]: qHTS of pediatric cancer cell lines to identify multiple opportunities for drug repurposing: Primary screen for BT-37 cells (AID 1347094). Further: potency means the concentration at half of the fitted maximal effect. The gist of the method: (§2)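 Primary screen of approved and investigational compounds on cells in growth media at 37 degrees C, 5% CO2. MIPE set at 11-point and NPC set at 8-point dilutions; viability scored by ATP-based luminescence at 48 hours.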

Assay [6] can be described thus: qHTS of pediatric cancer cell lines to identify multiple opportunities for drug repurposing: Primary screen for U-2 OS cells (AID 1347096). Further: nearly all actives have a fitted effect of over 50% in size. The gist of the method:
(§3)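 Viability after 48 h compound treatment at 37C, 500-1,000 cells/well, read as ATP luminescence with CellTiter-Glo. Primary screens used 11-point (MIPE, 0.78 nM-46 µM) or 8-point (NPC, 0.59 nM-46 µM) final concentrations; follow-up screens used 11-point dilutions.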

The nature of assay [7]: qHTS of pediatric cancer cell lines to identify multiple opportunities for drug repurposing: Primary screen for Saos-2 cells (AID 1347097). Further: nearly all actives have a fitted effect of over 40% in size. Further: potency means the concentration at half of the fitted maximal effect. The gist of the method: as §2
A short description of assay [8]: qHTS of pediatric cancer cell lines to identify multiple opportunities for drug repurposing: Primary screen for SK-N-SH cells (AID 1347098). Further: nearly all actives have a fitted effect of over 65% in size. Further: potency means the concentration at half of the fitted maximal effect. The gist of the method: (§4)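 Cells (500-1,000/well) rested 5 h, then received compounds for 48 h; metabolically active cells were measured by CellTiter-Glo luminescence. Final concentrations spanned up to 46 µM (MIPE, 11-point) or 0.59 nM-46 µM (NPC, 8-point) in primary screens, 11-point in follow-ups.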

Assay [9] can be described thus: qHTS of pediatric cancer cell lines to identify multiple opportunities for drug repurposing: Primary screen for NB1643 cells (AID 1347099). Further: nearly all actives have a fitted effect of over 50% in size. Further: potency means the concentration at half of the fitted maximal effect. The gist of the method: as §2
A short description of assay [10]: qHTS of pediatric cancer cell lines to identify multiple opportunities for drug repurposing: Primary screen for LAN-5 cells (AID 1347100). Further: potency means the concentration at half of the fitted maximal effect. The gist of the method: as §3
The nature of assay [11]: qHTS of pediatric cancer cell lines to identify multiple opportunities for drug repurposing: Primary screen for BT-12 cells (AID 1347101). Further: nearly all actives have a fitted effect of over 25% in size. Further: potency means the concentration at half of the fitted maximal effect. The gist of the method:
as §4

A short description of assay [12]: qHTS of pediatric cancer cell lines to identify multiple opportunities for drug repurposing: Primary screen for Rh18 cells (AID 1347102). Further: nearly all actives have a fitted effect of over 65% in size. Further: potency means the concentration at half of the fitted maximal effect. In a few lines: as §3
The nature of assay [13]: qHTS of pediatric cancer cell lines to identify multiple opportunities for drug repurposing: Primary screen for OHS-50 cells (AID 1347103). Further: nearly all actives have a fitted effect of over 40% in size. Further: potency means the concentration at half of the fitted maximal effect. In a few lines:
as §4

Assay [14] in a line: qHTS of pediatric cancer cell lines to identify multiple opportunities for drug repurposing: Primary screen for RD cells (AID 1347104). Further: nearly all actives have a fitted effect of over 55% in size. Further: potency means the concentration at half of the fitted maximal effect. The gist of the method: as §2
A short description of assay [15]: qHTS of pediatric cancer cell lines to identify multiple opportunities for drug repurposing: Primary screen for MG 63 (6-TG R) cells (AID 1347105). Further: nearly all actives have a fitted effect of over 50% in size. Further: potency means the concentration at half of the fitted maximal effect. The gist of the method: as §2
Assay [16] is described as follows: qHTS of pediatric cancer cell lines to identify multiple opportunities for drug repurposing: Primary screen for control Hh wild type fibroblast cells (AID 1347106).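 Further: series mostly up to about 46 µM; a drop in luminescence marks cytotoxicity and a rise apparent proliferation; nearly all actives have a fitted effect of over 55% in size.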 In a few lines:
as §3

Assay [17] is described as follows: qHTS of pediatric cancer cell lines to identify multiple opportunities for drug repurposing: Primary screen for Rh30 cells (AID 1347107). Further: series mostly up to about 46 µM; nearly all actives have a fitted effect of over 75% in size. In a few lines:
as §3

Assay [18] is described as follows: qHTS of pediatric cancer cell lines to identify multiple opportunities for drug repurposing: Primary screen for Rh41 cells (AID 1347108). Further: nearly all actives have a fitted effect of over 70% in size. Further: potency means the concentration at half of the fitted maximal effect. The gist of the method: as §2
Assay [19] can be described thus: qHTS of pediatric cancer cell lines to identify multiple opportunities for drug repurposing: Confirmatory screen for NB1643 cells (AID 1347109). Further: nearly all actives have a fitted effect of over 45% in size. Further: potency means the concentration at half of the fitted maximal effect. The gist of the method: as §3
Assay [20] can be described thus: qHTS of pediatric cancer cell lines to identify multiple opportunities for drug repurposing: Primary screen for NB-EBc1 cells (AID 1347095). Further: potency means the concentration at half of the fitted maximal effect. The gist of the method:
as §2

Where “and” joins values, the source holds several entries; their conditions need not be identical. Equal entries are not always repeated. Records with an inconclusive call do not appear. Calls of active or inactive are those of the source. The call rests on the fitted dose curve; in most records, active means well fitted curve in the direction sought with a large enough effect; inconclusive means small, poorly fitted or top-dose-only effect, or another doubt; inactive means no such curve, though single readings can be large; an effect the other way counts as inactive or inconclusive.

Turning to `O=NN(CCCl)C(=O)NCCCl`, the Potency result in [1], in assay [2], in assay [3], in assay [4], in assay [5] and in [6] was “inactive” throughout. For the same compound, the Potency entry in [7], in assay [8], in [9], in [10], in assay [11] and in [12] was “inactive” throughout. Moreover, the Potency entry in assay [13], in [14], in assay [15], in assay [16], in assay [17] and in assay [18] was “inactive” in each case. The Potency result in assay [19] was “inactive”.
Turning to `Cc1cnc(NC(=O)C2=C(O)c3ccccc3S(=O)(=O)N2C)s1`, the Potency result in [1], in [2], in [3], in assay [4], in assay [5] and in [20] was “inactive” each time. Besides, the Potency result in [6], in [7], in [8], in assay [9], in [10] and in assay [11] was “inactive” in each case. Besides, the Potency result in [12], in assay [14], in assay [15], in assay [16], in [17] and in assay [18] was “inactive” throughout.
As for `Oc1ccc(C2CNCCc3c2cc(O)c(O)c3Cl)cc1` (stereo unspecified), the Potency result in assay [1], in assay [2], in assay [3], in [4], in [5] and in [20] was “inactive” throughout. Further, the Potency result in [6], in assay [7], in assay [8], in assay [9], in [10] and in assay [11] was “inactive” each time. Further, the Potency result in assay [12], in assay [14], in [15], in assay [17] and in assay [18] was “inactive” throughout.
Consider `CN1CCN(CCCN2c3ccccc3Sc3ccc(C(F)(F)F)cc32)CC1`, for which the Potency result in [1], in assay [6], in assay [12], in assay [17] and in assay [18] was “inactive” throughout. Also, the Potency was 18.7 µM (active) in [2]; 21.1 µM (active) and 296 nM (active) in assay [3]; 1.05 µM (active) in [4]; 18.7 µM (active) in assay [7]; 12.2 µM (active) and 7.64 µM (active) in assay [8]; 3.32 µM (active) in [9]. Also, the Potency was 16.6 µM (active) in assay [10]; 24.6 µM (active) and 21.7 µM (active) in [11]; 26.6 µM (active) and 18.7 µM (active) in assay [14]; 23.3 µM (active) in [19].
For `O=C(C=Cc1ccc(/C=C/C(=O)Nc2ccc(C3=NCCN3)cc2)cc1)Nc1ccc(C2=NCCN2)cc1`, the Potency result in [1], in [2], in assay [3], in assay [5], in assay [20] and in assay [6] was “inactive” throughout. The Potency result in assay [7], in [8], in assay [9], in assay [10], in assay [11] and in [12] was “inactive” throughout. The Potency entry in assay [13], in [14], in assay [15], in [16], in assay [17] and in assay [18] was “inactive” throughout.
Turning to `Cc1cc2c(C(C)C)c(O)c(O)c(C=O)c2c(O)c1-c1c(C)cc2c(C(C)C)c(O)c(O)c(C=O)c2c1O`, the Potency was 21.1 µM (active) and 14.8 µM (active) in [1]; 4.22 µM (active) and 3.72 µM (active) in assay [2]; 23.5 µM (active) in assay [3]; 5.96 µM (active) and 9.35 µM (active) in assay [4]; 15.5 µM (active) and 24.3 µM (active) in assay [5]; 3.76 µM (active) and 2.96 µM (active) in assay [20]. The Potency in assay [7] was 8.41 µM (active) and 16.6 µM (active); in assay [9], 8.41 µM (active) and 7.43 µM (active); in assay [10], 3.35 µM (active) and 11.8 µM (active); in [11], 13.8 µM (active) and 19.3 µM (active); in assay [12], 23.5 µM (active); in assay [13], 11 µM (active) and 19.3 µM (active). The Potency in assay [14] is 26.6 µM (active) and 29.6 µM (active); in [15], 21.1 µM (active) and 23.5 µM (active); in assay [18] it was 16.8 µM (active) and 18.7 µM (active). The Potency result in [6] and in assay [16] was “inactive” throughout.
Consider `COc1ccc2c3n(c(=NC(=O)c4cccnc4)nc2c1OC)CCN3`, for which the Potency was 1.87 µM (active) in [1]; 18.7 µM (active) in [2]; 0.743 µM (active) in assay [3]; 0.372 µM (active) in [4]; 18.7 µM (active) in assay [20]; 1.18 µM (active) in [7]. The Potency was 961 nM (active) in assay [8]; 4.18 µM (active) in assay [9]; 14.8 µM (active) in assay [10]; 1.87 µM (active) in [14]; 2.35 µM (active) in assay [15]; 935 nM (active) in assay [18]. The Potency result in [11], in [16] and in assay [17] was “inactive” each time.
Consider `CC(C)(C)NCC(O)c1ccc(O)c(CO)c1` (stereo unspecified), for which the Potency result in [1], in assay [2], in assay [3], in assay [5], in assay [20] and in assay [6] was “inactive” throughout. For the same compound, the Potency result in [7], in assay [8], in assay [9], in assay [10], in assay [11] and in assay [12] was “inactive” each time. Also, the Potency result in assay [14], in [15], in assay [16], in assay [17] and in assay [18] was “inactive” throughout.
Turning to `O=C1CCC(N2C(=O)c3ccccc3C2=O)C(=O)N1` (stereo unspecified), the Potency entry in assay [1], in assay [2], in assay [3], in assay [4], in assay [5] and in assay [20] was “inactive” throughout. Moreover, the Potency result in assay [6], in [7], in [8], in [9], in [10] and in assay [11] was “inactive” in each case. Besides, the Potency result in assay [12], in [13], in assay [14], in assay [15], in [16] and in [17] was “inactive” each time. For the same compound, the Potency entry in assay [18] was “inactive”.
As for `Clc1cccc(Cl)c1NC1=NCCN1`, the Potency entry in assay [1], in assay [2], in assay [3], in [4], in [5] and in assay [20] was “inactive” throughout. The Potency entry in assay [6], in assay [7], in assay [8], in [9], in assay [10] and in assay [11] was “inactive” throughout. For the same compound, the Potency entry in assay [12], in assay [13], in [14], in assay [15], in [16] and in assay [17] was “inactive” throughout. Also, the Potency entry in assay [18] was “inactive”.
Take `C[C@]12CCC(=O)C=C1CC[C@@H]1[C@@H]2[C@@H](O)C[C@@]2(C)[C@H]1CC[C@]2(O)C(=O)CO`: the Potency entry in assay [1], in [2], in assay [3], in [5], in [20] and in assay [6] was “inactive” each time. The Potency result in [7], in assay [8], in [9], in assay [10], in [11] and in assay [12] was “inactive” throughout. The Potency result in [13], in assay [14], in assay [15], in assay [16], in assay [17] and in [18] was “inactive” in each case.
As for `CNC[C@H](O)c1cccc(O)c1`, the Potency result in assay [1], in [2], in assay [3], in assay [4], in assay [5] and in assay [20] was “inactive” throughout. For the same compound, the Potency result in [6], in assay [7], in assay [8], in assay [9], in [10] and in [11] was “inactive” each time. Moreover, the Potency entry in assay [12], in assay [13], in assay [14], in assay [15], in assay [16] and in [17] was “inactive” in each case. In assay [18], the Potency result was “inactive”.

Values taken from PubChem BioAssay (NCATS).
